From ChEMBL document CHEMBL4513146, “CO-ADD screening of Karazin Kharkiv National University (Ukraine) compounds”
Results with a measured potency or affinity are listed apart.

Tests used:
[1] = system: Staphylococcus aureus; conditions: Concentration 32 ug.mL-1;; ASSAY_TEST Inhibition of Bacterial Growth; detection method Absorption (OD600); MEDIA CAMHB; plate type 384well; NBS; CORNING #3640; time 18 hr
[2] = system: Escherichia coli; conditions: Concentration 32 ug.mL-1;; ASSAY_TEST Inhibition of Bacterial Growth; detection method Absorption (OD600); MEDIA CAMHB; plate type 384well; NBS; CORNING #3640; time 18 hr

Structure (SMILES)	Inhibition [1] [%]	Inhibition [2] [%]
Cc1ccc(-c2ccc3nn(CC(=O)Nc4ccc(Cl)c(C(F)(F)F)c4)c(=O)n3n2)cc1C	-0.53	-10.28
CCOc1ccc(-n2ccn3c(SCC(=O)c4c(C)[nH]c5ccccc45)nnc3c2=O)cc1	-0.13	-15.25
Cc1ccc(NC(=O)c2ccc3nnc(SCC(=O)Nc4ccc(F)cc4)n3c2)cc1	14.37	5.45
CCOC(=O)c1ccccc1NC(=O)Cn1nc2ccc(C(=O)Nc3ccc(OC)cc3)cn2c1=O	0.2	-8.03
Cc1ccc(NC(=O)Cn2c(=O)c3nnc(C)n3c3ccccc32)cc1F	11.98	-4.13
Cc1ccc(N(Cc2ccccc2F)S(=O)(=O)c2ccc3nncn3c2)cc1	-11.4	-11.46
CC1CCN(C(=O)Cn2nc3n(Cc4ccco4)c(=O)c4sccc4n3c2=O)CC1	1.87	-2.27
Cc1ccc(NC(=O)Cn2nc3c4c5c(sc4ncn3c2=O)CCCC5)cc1C	0.13	-5.89
CC(C)c1nnc2c(SCC(=O)Nc3cccc(Br)c3)nc3ccccc3n12	4.41	-8.3
COc1ccc(NC(=O)CSc2nnc3c(=O)n(-c4ccc(Br)cc4)ccn23)cc1	5.23	2.74
COc1ccc(-c2cc3c4nn(CC(=O)Nc5ccc(C)c(F)c5)c(=O)n4ccn3n2)cc1	0.97	2.58
CN(C)c1nc2ccccc2n2c(=O)n(CC(=O)Nc3ccc4c(c3)OCO4)nc12	1.33	1.96
